Experimental data reported in PubChem BioAssay AID2284423 (EPA ToxCast).
Results filed as inconclusive are left out. Active and inactive are the calls of the source. Rule for the calls: active = hit-call score of the fitted dose curve at least 0.9, where 1 is the maximum; inconclusive = response in the unintended direction; inactive = score below 0.9.

These compounds were tested on SRY-box transcription factor 17 (SOX17) Protein Expression, SOX17 (gene 64321) (assay: CCTE_Deisenroth_DEVTOX-GLR_Ecto_SOX17: CCTE's DevTox GLR-Ecto Assay Evaluation of SRY-box transcription factor 17 (SOX17) Protein Expression, Deisenroth Lab).
Protocol: CCTE_Deisenroth_DEVTOX-GLR_Ecto assay is a cell-based, multiplex-readout assay that uses RUES2-GLR, a human pluripotent cell line, with measurements taken at 48 hours after chemical dosing in a 384-well microplateCCTE_Deisenroth_DEVTOX-GLR_Ecto_SOX17 is 1 of 4 assay components calculated from the CCTE_Deisenroth_DEVTOX-GLR_Ecto assay and it measures an the percentage of cells in an endoderm state. Using a type of inducible fluorescent protein reporter, gain-of-signal activity can be used to understand changes in gene expression with fluorescent microscopy. The percentage of SOX17+ cells are determined by calculating the number of SOX17+ cells divided by the cell count. To generalize the intended target to other relatable targets, this assay component is annotated to the transcription factor intended target family, where the subfamily is SRY-related HMG-box.Data from the assay component CCTE_Deisenroth_DEVTOX-GLR_Ecto_SOX17 was analyzed as 1 assay endpoint. The endpoint is the percent SOX17+ cell population minus the 0.2% DMSO control in the CCTE_Deisenroth_DEVTOX-GLR_Ecto assay. This assay endpoint can be referred to as a secondary readout since this assay has produced multiple assay endpoints where this one serves as a measure of endoderm differentiation.
All assay protocols are aligned to the DevTox GLR-Endo assay workflow. Cells are seeded into 384-well microplates for 24 hours prior to initiating differentiation in defined media for a total duration of 48 hours. A total of two chemical exposures are administered in 24-hour intervals during the 48-hour differentiation period. At the assay termination point, cells are fixed and stained with a fluorescent dye demarcating the nucleus. High-content imaging is used to acquire brightfield and fluorescent channel images across 5 fields per well. Cell identification and mean biomarker fluorescence intensities are calculated with image analysis software to determine the total cell counts for viability assessment and the biomarker expression frequency for each lineage-dependent assay. A typical experimental design tests a 10-point concentration series (1 nM - 200 uM) for 28 compounds in single technical replicate. Assay plate controls include non-differentiated pluripotent cells (baseline control), lineage-specific differentiated cells (differentiation control), and DMSO solvent exposed differentiated cells (solvent control). Experiments typically comprise a minimum of four experimental replicates (n=4).

SMILES | AC50 | outcome
CC1=C(/C=C/C(C)=C/C=C/C(C)=C/C(=O)O)C(C)(C)CCC1 | 171 µM (active) | 
O=C1NS(=O)(=O)c2ccccc21 |  | inactive
CN(Cc1cnc2nc(N)nc(N)c2n1)c1ccc(C(=O)N[C@@H](CCC(=O)O)C(=O)O)cc1 |  | inactive
CCCC(CCC)C(=O)O |  | inactive
CCN(CC)CCNC(=O)c1c(C)[nH]c(/C=C2\C(=O)Nc3ccc(F)cc32)c1C | 1.14 µM (active) | 
O=C1CCC(N2C(=O)c3ccccc3C2=O)C(=O)N1 (configuration not stated) |  | inactive
O=C1NC(=O)C(c2ccccc2)(c2ccccc2)N1 |  | inactive
CS(=O)(=O)OCCCCOS(C)(=O)=O | 100 µM (active) | 
CC(C)(c1ccc(O)cc1)c1ccc(O)cc1 |  | inactive
O=c1[nH]cc(F)c(=O)[nH]1 | 32 µM (active) | 
CC/C(=C(/CC)c1ccc(O)cc1)c1ccc(O)cc1 |  | inactive
CC1=C(/C=C/C(C)=C/C=C/C(C)=C\C(=O)O)C(C)(C)CCC1 | 183 µM (active) | 
